Values joined by “and” are separate entries in the source; they are usually repeats but may differ in a detail not shown here. Equal values may be shown once. Among all 5,500 compounds or so, about 2,000 (36%) were called active. Not shown: some 18% with an inconclusive outcome. Cut-off read from the data, not from the text of the source: active = normalized growth mostly below about 0.91 (no sharp cut-off); inconclusive = no clear call, values can overlap the other calls; inactive = mostly above about 0.92. Some of the results follow.
Test: chemical genetic growth profiling, strain panel (AID 1159580);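 note: tested at 20 µM; growth read once vehicle control cultures reached saturation at 30 °C; 1 = growth at the plate median or of vehicle wells; lower values mean less growth of the strain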
Details: S. cerevisiae deletion strains, growth OD

Measured: normalized growth

Cc1cc(C)nc(NS(=O)(=O)c2ccc(N)cc2)n1
inactive: locus YAL013W, strain DEP1, hits give low values 0.998 | locus YAL021C, strain ccr4, hits give low values 0.957 | locus YAL026C, strain drs2, hits give low values 0.974 | locus YAL030W, strain snc1, hits give low values 0.972 | locus YBL061C, strain skt5, hits give low values 0.985 | locus YBR009C, strain hhf1, hits give low values 0.934 | locus YBR021W, strain FUR4, hits give low values 1.01 | locus YBR023C, strain chs3, hits give low values 0.982 | locus YBR171W, strain sec66, hits give low values 0.989 | locus YBR229C, strain ROT2, hits give low values 0.999 | locus YBR231C, strain swc5, hits give low values 0.998 | locus YBR279W, strain paf1, hits give low values 0.982 | locus YCL011C, strain gbp2, hits give low values 0.96 | locus YCL016C, strain dcc1, hits give low values 0.966 | locus YCL029C, strain bik1, hits give low values 0.981 | locus YCL069W, strain vba3, hits give low values 0.969 | locus YCR088W, strain abp1, hits give low values 0.965 | locus YDL005C, strain med2, hits give low values 0.969 | locus YDL035C, strain GPR1, hits give low values 0.988 | locus YDL040C, strain nat1, hits give low values 0.98 | locus YDL074C, strain BRE1, hits give low values 1.01 | locus YDL101C, strain DUN1, hits give low values 0.99 | locus YDL134C, strain PPH21, hits give low values 0.996 | locus YDL185W, strain tfp1, hits give low values 0.938 | locus YDL192W, strain arf1, hits give low values 0.963 | locus YDR001C, strain nth1, hits give low values 0.963 | locus YDR069C, strain doa4, hits give low values 0.991 | locus YDR101C, strain arx1, hits give low values 1 | locus YDR137W, strain rgp1, hits give low values 0.981 | locus YDR150W, strain NUM1, hits give low values 0.999 | locus YDR159W, strain sac3, hits give low values 0.914 | locus YDR162C, strain NBP2, hits give low values 0.981 | locus YDR195W, strain ref2 0.959 | locus YDR297W, strain sur2, hits give low values 0.983 | locus YDR318W, strain mcm21, hits give low values 0.964 | locus YDR334W, strain swr1, hits give low values 0.985 | locus YDR335W, strain msn5, hits give low values 0.977 | locus YDR388W, hits give low values 0.967 | locus YDR392W, strain spt3, hits give low values 0.91 | locus YDR502C, strain sam2, hits give low values 0.98 | locus YEL003W, strain gim4, hits give low values 0.967 | locus YEL037C, strain rad23, hits give low values 0.983 | locus YEL061C, strain CIN8 (second series), hits give low values 0.972 | locus YEL061C, strain CIN8, hits give low values 1 | locus YER015W, strain faa2, hits give low values 0.996 | locus YER016W, strain bim1, hits give low values 0.96 | locus YER110C, hits give low values 0.99 | locus YER111C, strain swi4, hits give low values 0.965 | locus YER155C, strain BEM2 (second series), hits give low values 1.01 | locus YER155C, strain BEM2, hits give low values 0.996 | locus YER167W, strain BCK2, hits give low values 0.995 | locus YFR010W, strain ubp6, hits give low values 0.996 | locus YGL078C, strain dbp3, hits give low values 0.977 | locus YGL086W, strain mad1, hits give low values 1 | locus YGL167C, strain pmr1, hits give low values 0.977 | locus YGL173C, strain kem1, hits give low values 0.979 | locus YGL227W, strain vid30, hits give low values 0.988 | locus YGL240W, strain doc1, hits give low values 1.01 | locus YGL248W, strain PDE1, hits give low values 0.998 | locus YGL253W, strain hxk2, hits give low values 0.968 | locus YGR135W, strain pre9, hits give low values 0.995 | locus YGR229C, strain SMI1, hits give low values 0.989 | locus YGR252W, strain gcn5, hits give low values 1.17 | locus YHR013C, strain ard1, hits give low values 0.92 | locus YHR027C, strain rpn1, hits give low values 0.973 | locus YHR030C, strain SLT2, hits give low values 0.995 and 0.954 | locus YHR079C, strain IRE1 (second series), hits give low values 0.97 | locus YHR079C, strain IRE1, hits give low values 0.981 | locus YHR094C, strain hxt1, hits give low values 0.968 | locus YHR129C, strain ARP1, hits give low values 0.997 | locus YHR142W, strain chs7, hits give low values 0.968 | locus YHR200W, strain rpn10, hits give low values 0.98 | locus YIL066C, strain RNR3, hits give low values 1.01 | locus YIL073C, strain SPO22, hits give low values 0.842 | locus YIL125W, strain kgd1, hits give low values 0.954 | locus YIR030C, strain dcg1, hits give low values 0.983 | locus YJL092W, strain hpr5, hits give low values 0.981 | locus YJL095W, strain BCK1 (second series), hits give low values 0.983 | locus YJL095W, strain BCK1, hits give low values 1.02 and 0.967 | locus YJL115W, strain asf1, hits give low values 0.968 | locus YJL129C, strain trk1, hits give low values 0.98 | locus YJL134W, strain LCB3, hits give low values 0.985 | locus YJL154C, strain vps35, hits give low values 0.978 | locus YJL164C, strain tpk1, hits give low values 0.963 | locus YJL166W, strain qcr8, hits give low values 1.01 | locus YJL168C, strain set2, hits give low values 0.977 | locus YJL187C, strain SWE1 (second series), hits give low values 0.987 | locus YJR043C, strain POL32, hits give low values 1

Source: PubChem BioAssay AID1159580 (chemical genetic matrix, 2015)
